# Experimental data published in PubChem BioAssay (NCI).
# This is part of a sample that, as a whole, favours compounds with a hit. Of some 79,000 tested, about 15% had one in any assay. Unmarked numbers belong to inactive results. The source made the active and inactive calls. Rule as the data show it: active = growth inhibition above about 70%; inactive = the rest.
# Legend:
# [1] = NCI Yeast Anticancer Drug Screen. Data for the mec2-1 strain (AID 157); conditions: S. cerevisiae mec2-1 strain, hits give high values
# Method in brief: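 Each compound was tested on mec2-1 yeast, a strain altered in DNA damage repair or cell cycle control. Growth inhibition is reported relative to vehicle.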
# [2] = NCI Yeast Anticancer Drug Screen. Data for the rad14 strain (AID 159);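 also: 0% = growth of vehicle-treated control cultures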; conditions: S. cerevisiae rad14 strain growth inhibition, hits give high values
# Method in brief: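 A mutant yeast strain defective in DNA damage repair is treated with compound; inhibition of its growth is scored against untreated, vehicle-exposed cultures.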
# [3] = NCI Yeast Anticancer Drug Screen. Data for the sgs1 mgt1 strain (AID 161);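 also: 0% = growth of cultures given vehicle only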; conditions: S. cerevisiae sgs1 mgt1 strain, hits give high values
# Method in brief: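 Mutant yeast exposed to compound; growth scored against vehicle-only wells.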
# [4] = NCI Yeast Anticancer Drug Screen. Data for the CLN2oe strain (AID 163);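 also: 0% = growth of vehicle-only control cultures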; conditions: S. cerevisiae CLN2oe strain, hits give high values
# Method in brief: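 First, the altered yeast strain was treated with each compound; second, its growth was measured; finally, inhibition was derived by comparison with vehicle controls.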
# [5] = NCI Yeast Anticancer Drug Screen. Data for the cln2 rad14 strain (AID 165);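 also: 0% = growth equal to vehicle treated cultures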; conditions: S. cerevisiae cln2 rad14 strain, hits give high values
# Method in brief: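 Test compounds were added to cln2 rad14 yeast cultures; inhibition of growth was then determined by comparison with vehicle treatment.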
# [6] = NCI Yeast Anticancer Drug Screen. Data for the bub3 strain (AID 167); conditions: S. cerevisiae bub3 mutant strain, hits give high values
# Method in brief: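 Steps: expose the mutant yeast strain to compound; grow alongside vehicle-treated cultures; measure growth; express inhibition against the vehicle cultures.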
# [7] = NCI Yeast Anticancer Drug Screen. Data for the wt2 strain (AID 169);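 also: 0% = growth of vehicle-treated yeast cultures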; conditions: S. cerevisiae wt2 strain growth inhibition, hits give high values
# Method in brief: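 The panel's yeast strains carry defined changes in DNA repair or cell cycle genes. Each strain is grown with compound, and growth loss is scored relative to vehicle.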
# [8] = NCI Yeast Anticancer Drug Screen. Data for the mlh1 strain (AID 171);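 also: 0% = growth of vehicle-treated control cultures of the same strain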; conditions: S. cerevisiae mlh1 strain growth inhibition, hits give high values
# Method in brief: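 Inhibition values reflect reduced yeast growth in the presence of compound, referenced to vehicle controls, using a strain chosen for its alteration in DNA repair or cell cycle control.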
# [9] = NCI Yeast Anticancer Drug Screen. Data for the sgs1 strain (AID 173);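 also: 0% = growth of vehicle-only control cultures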; conditions: S. cerevisiae sgs1 mutant, hits give high values
# Method in brief: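 Vehicle-treated cultures served as reference for growth inhibition of a yeast strain altered in DNA damage repair or cell cycle control after compound exposure.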
# [10] = NCI Yeast Anticancer Drug Screen. Data for the mlh1 rad18 strain (AID 175); conditions: S. cerevisiae mlh1 rad18 strain growth inhibition, hits give high values
# Method in brief: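 Inhibition values reflect reduced growth of mutant yeast versus vehicle-treated controls following compound exposure; the mutations affect DNA damage repair.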
# [11] = NCI Yeast Anticancer Drug Screen. Data for the rad18 strain (AID 177); conditions: S. cerevisiae rad18 mutant growth inhibition, hits give high values
# Method in brief: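 Steps: expose repair-mutant yeast to compound; measure growth; express as inhibition relative to vehicle control.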
# [12] = NCI Yeast Anticancer Drug Screen. Data for the rad52 strain (AID 147);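 also: 0% = growth of vehicle-treated control cultures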; conditions: S. cerevisiae rad52 mutant growth inhibition, hits give high values
# Method in brief: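 Inhibition of yeast growth, referenced to vehicle controls, was the measured output for a strain with defective DNA damage repair.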
# [13] = NCI Yeast Anticancer Drug Screen. Data for the wt1 strain (AID 149);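 also: 0% = growth of vehicle-treated wt1 cultures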; conditions: S. cerevisiae wt1 strain (SPY 50644) growth inhibition, hits give high values
# Method in brief: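 Compounds are added to wt1 yeast cultures. Growth is then measured. Inhibition is expressed relative to vehicle-treated controls.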
# [14] = NCI Yeast Anticancer Drug Screen. Data for the rad50EPP+ strain (AID 151);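 also: 0% = growth of vehicle-treated control cultures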; conditions: S. cerevisiae rad50 mutant strain, hits give high values
# Method in brief: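 Genetically defined yeast (rad50EPP+, DNA damage repair alteration) is grown with compound, and inhibition of growth is expressed relative to vehicle-treated controls.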
# [15] = NCI Yeast Anticancer Drug Screen. Data for the mgt1 strain (AID 153); conditions: S. cerevisiae mgt1 mutant growth inhibition, hits give high values
# Method in brief: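 In the mgt1 strain, test compounds were added and growth inhibition was determined relative to vehicle-treated controls.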
# [16] = NCI Yeast Anticancer Drug Screen. Data for the rad50 strain (AID 155);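 also: 0% = growth of vehicle-only cultures of the same strain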; conditions: S. cerevisiae rad50 strain growth inhibition, hits give high values
# Method in brief: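 Inhibition values express reduced yeast growth in compound-treated cultures relative to vehicle-treated controls.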
# [17] = at 5.0 µM (retest, dose inferred, filed as 0.5)
# [18] = at 50.0 µM (retest, dose inferred, filed as 5.0)
smiles,measurement,setting,value
O=C(Nc1cccs1)c1ccccc1,growth inhibition,[1]; [17],-52%
same,growth inhibition,[1]; at 11.0 µM,-4%
same,growth inhibition,[1]; at 33.0 µM,3%
same,growth inhibition,[1]; [18],-42%
same,growth inhibition,[1]; at 50.0 µM,30.1%
same,growth inhibition,[1]; at 100.0 µM,51%
same,growth inhibition,[2]; at 1.2 µM,0%
same,growth inhibition,[2]; at 3.7 µM,-3%
same,growth inhibition,[2]; at 11.0 µM,0%
same,growth inhibition,[2]; at 33.0 µM,23%
same,growth inhibition,[2]; at 100.0 µM,80% (active)
same,growth inhibition,[3]; [17],-67%
same,growth inhibition,[3]; [18],66%
same,growth inhibition,[3]; at 50.0 µM,65.8%
same,growth inhibition,[4]; at 1.2 µM,0%
same,growth inhibition,[4]; at 3.7 µM,-1%
same,growth inhibition,[4]; at 11.0 µM,-1%
same,growth inhibition,[4]; at 33.0 µM,-1%
same,growth inhibition,[4]; at 100.0 µM,53%
same,growth inhibition,[5]; [17],-65%
same,growth inhibition,[5]; [18],-62%
same,growth inhibition,[5]; at 50.0 µM,-0.2%
same,growth inhibition,[6]; at 1.2 µM,-12%
same,growth inhibition,[6]; at 3.7 µM,-9%
same,growth inhibition,[6]; [17],-68%
same,growth inhibition,[6]; at 11.0 µM,-3%
same,growth inhibition,[6]; at 33.0 µM,-7%
same,growth inhibition,[6]; [18],8%
same,growth inhibition,[6]; at 50.0 µM,13.8%
same,growth inhibition,[6]; at 100.0 µM,64%
same,growth inhibition,[7]; at 1.2 µM,-1%
same,growth inhibition,[7]; at 3.7 µM,-1%
same,growth inhibition,[7]; at 11.0 µM,-2%
same,growth inhibition,[7]; at 33.0 µM,-2%
same,growth inhibition,[7]; at 100.0 µM,67%
same,growth inhibition,[8]; at 1.2 µM,6%
same,growth inhibition,[8]; at 3.7 µM,-5%
same,growth inhibition,[8]; at 11.0 µM,-5%
same,growth inhibition,[8]; at 33.0 µM,2%
same,growth inhibition,[8]; at 100.0 µM,86% (active)
same,growth inhibition,[9]; at 1.2 µM,0%
same,growth inhibition,[9]; at 3.7 µM,-1%
same,growth inhibition,[9]; at 11.0 µM,-1%
same,growth inhibition,[9]; at 33.0 µM,3%
same,growth inhibition,[9]; at 100.0 µM,86% (active)
same,growth inhibition,[10]; [17],-125%
same,growth inhibition,[10]; [18],80% (active)
same,growth inhibition,[10]; at 50.0 µM,94.6% (active)
same,growth inhibition,[11]; at 1.2 µM,-6%
same,growth inhibition,[11]; at 3.7 µM,-2%
same,growth inhibition,[11]; at 11.0 µM,1%
same,growth inhibition,[11]; at 33.0 µM,4%
same,growth inhibition,[11]; at 100.0 µM,94% (active)
CNC(=O)OCc1c(COC(=O)NC)c(C)n(-c2ccc(Br)cc2)c1C,growth inhibition,[12]; at 1.2 µM,-7%
same,growth inhibition,[12]; at 3.7 µM,-6%
same,growth inhibition,[12]; at 11.0 µM,-8%
same,growth inhibition,[12]; at 33.0 µM,6%
same,growth inhibition,[12]; at 100.0 µM,87% (active)
same,growth inhibition,[13]; at 1.2 µM,-41%
same,growth inhibition,[13]; at 3.7 µM,-38%
same,growth inhibition,[13]; at 11.0 µM,-37%
same,growth inhibition,[13]; at 33.0 µM,-32%
same,growth inhibition,[13]; at 100.0 µM,98% (active)
same,growth inhibition,[14]; at 1.2 µM,-25%
same,growth inhibition,[14]; at 3.7 µM,-19%
same,growth inhibition,[14]; at 11.0 µM,-24%
same,growth inhibition,[14]; at 33.0 µM,-25%
same,growth inhibition,[14]; at 100.0 µM,-3%
same,growth inhibition,[15]; at 1.2 µM,-15%
same,growth inhibition,[15]; at 3.7 µM,-17%
same,growth inhibition,[15]; at 11.0 µM,-20%
same,growth inhibition,[15]; at 33.0 µM,14%
same,growth inhibition,[15]; at 100.0 µM,99% (active)
same,growth inhibition,[16]; at 1.2 µM,-15%
same,growth inhibition,[16]; at 3.7 µM,-27%
same,growth inhibition,[16]; [17],27%
same,growth inhibition,[16]; at 11.0 µM,-17%
same,growth inhibition,[16]; at 33.0 µM,-2%
same,growth inhibition,[16]; [18],46%
same,growth inhibition,[16]; at 50.0 µM,30.4%
same,growth inhibition,[16]; at 100.0 µM,91% (active)
same,growth inhibition,[1]; at 1.2 µM,-37%
same,growth inhibition,[1]; at 3.7 µM,-24%
same,growth inhibition,[1]; [17],22%
same,growth inhibition,[1]; at 11.0 µM,-23%
same,growth inhibition,[1]; at 33.0 µM,-8%
same,growth inhibition,[1]; [18],23%
same,growth inhibition,[1]; at 50.0 µM,13%
same,growth inhibition,[1]; at 100.0 µM,97% (active)
same,growth inhibition,[2]; at 1.2 µM,-23%
same,growth inhibition,[2]; at 3.7 µM,-16%
same,growth inhibition,[2]; at 11.0 µM,-7%
same,growth inhibition,[2]; at 33.0 µM,73% (active)
same,growth inhibition,[2]; at 100.0 µM,98% (active)
same,growth inhibition,[3]; [17],4%
same,growth inhibition,[3]; [18],-61%
same,growth inhibition,[3]; at 50.0 µM,78% (active)
same,growth inhibition,[4]; at 1.2 µM,-7%
same,growth inhibition,[4]; at 3.7 µM,0%
same,growth inhibition,[4]; at 11.0 µM,-1%
same,growth inhibition,[4]; at 33.0 µM,-2%
same,growth inhibition,[4]; at 100.0 µM,69%
same,growth inhibition,[5]; [17],10%
same,growth inhibition,[5]; [18],-81%
same,growth inhibition,[5]; at 50.0 µM,30%
same,growth inhibition,[6]; at 1.2 µM,-29%
same,growth inhibition,[6]; at 3.7 µM,-18%
same,growth inhibition,[6]; [17],0%
same,growth inhibition,[6]; at 11.0 µM,-18%
same,growth inhibition,[6]; at 33.0 µM,41%
same,growth inhibition,[6]; [18],-63%
same,growth inhibition,[6]; at 50.0 µM,85% (active)
same,growth inhibition,[6]; at 100.0 µM,98% (active)
same,growth inhibition,[7]; at 1.2 µM,-28%
same,growth inhibition,[7]; at 3.7 µM,-19%
same,growth inhibition,[7]; at 11.0 µM,-19%
same,growth inhibition,[7]; at 33.0 µM,-13%
same,growth inhibition,[7]; at 100.0 µM,96% (active)
same,growth inhibition,[8]; at 1.2 µM,-26%
same,growth inhibition,[8]; at 3.7 µM,-13%
same,growth inhibition,[8]; at 11.0 µM,9%
same,growth inhibition,[8]; at 33.0 µM,59%
same,growth inhibition,[8]; at 100.0 µM,97% (active)
same,growth inhibition,[9]; at 1.2 µM,15%
same,growth inhibition,[9]; at 3.7 µM,12%
same,growth inhibition,[9]; at 11.0 µM,19%
same,growth inhibition,[9]; at 33.0 µM,32%
same,growth inhibition,[9]; at 100.0 µM,96% (active)
same,growth inhibition,[10]; [17],25%
same,growth inhibition,[10]; [18],84% (active)
same,growth inhibition,[10]; at 50.0 µM,86.8% (active)
same,growth inhibition,[11]; at 1.2 µM,-19%
same,growth inhibition,[11]; at 3.7 µM,-12%
same,growth inhibition,[11]; at 11.0 µM,-5%
same,growth inhibition,[11]; at 33.0 µM,43%
same,growth inhibition,[11]; at 100.0 µM,96% (active)
